Laboratory results from PubChem BioAssay (NCATS).
Records with an inconclusive call do not appear. The source made the active and inactive calls. Unless noted, the call rests on the fitted dose curve; in most records, active means well fitted curve in the direction sought with a large enough effect; inconclusive means small, poorly fitted or top-dose-only effect, or another doubt; inactive means no such curve, though single readings can be large; an effect the other way counts as inactive or inconclusive.

Columns and labels:
[1] = AP1 Signaling Pathway (AID 357; active means well fitted curve in either direction with a large enough effect, not every such curve was filed as active;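 further: ME-180 reporter cells stimulated with EGF at its EC50 level; on the % scale 0 is the no-effect control and ±100 the full control effect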)
Method in brief: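 Read-out was the 460nm/530nm emission ratio (excitation 405nm) after CCF4 loading for 2.5 hours at room temperature. Cells carried an AP-1-driven beta-lactamase reporter, were stimulated with EC50 EGF plus compound for 5 hours, and AC50 values came from titrations.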

[2] = NFAT Signaling Pathway (AID 444; active means well fitted curve in either direction with a large enough effect, not every such curve was filed as active;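 further: carbachol stimulus at about its EC50 of 1 µM final; on the % scale 0 is the no-effect control and ±100 the full control effect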); conditions: Jurkat NFAT-bla M1, carbachol, beta-lactamase ratio, 5 h; at 17.2 µM (top of the series) unless noted
Method in brief: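 Jurkat cells with NFAT-driven β-lactamase reporter and co-expressed M1 receptor, stimulated with carbachol (final 1 uM, ~EC50), compound titration, 5 h at 37 °C. CCF4 loaded 1 h at RT; 460/530 nm ratio gave %activity and AC50.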

[3] = Stat Signaling Pathway (AID 446; active means well fitted curve in either direction with a large enough effect, not every such curve was filed as active;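 further: ME-180 cervical cancer cells given 40 pM IL-6 alongside compound; SIE-controlled beta-lactamase reporter measured as 460/530 nm FRET emission ratio; on the % scale 0 is the no-effect control and ±100 the full control effect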)
Method in brief: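 Emission at 460 and 530 nm (excitation 405 nm) reports SIE-controlled beta-lactamase in ME-180 cells. Cells received compound with 40 pM IL-6 for 5 hrs at 37 C; data scaled between 300 pM IL-6 and 125 nM JAK-inhibitor controls.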

[4] = target: Glucocorticoid receptor (Homo sapiens) (UniProt P04150); assay: GR-GFP Redistribution (AID 450;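 active means compounds whose dose series gives a full or clear partial fitted curve of increased nuclear translocation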; further: potency means the concentration at half of the fitted maximal effect); conditions: U2OS GR-GFP nuclear translocation, laser cytometry, 2 h
Chain of Glucocorticoid receptor (Homo sapiens) (P04150 whole entry, looked up, the tested form may be a part): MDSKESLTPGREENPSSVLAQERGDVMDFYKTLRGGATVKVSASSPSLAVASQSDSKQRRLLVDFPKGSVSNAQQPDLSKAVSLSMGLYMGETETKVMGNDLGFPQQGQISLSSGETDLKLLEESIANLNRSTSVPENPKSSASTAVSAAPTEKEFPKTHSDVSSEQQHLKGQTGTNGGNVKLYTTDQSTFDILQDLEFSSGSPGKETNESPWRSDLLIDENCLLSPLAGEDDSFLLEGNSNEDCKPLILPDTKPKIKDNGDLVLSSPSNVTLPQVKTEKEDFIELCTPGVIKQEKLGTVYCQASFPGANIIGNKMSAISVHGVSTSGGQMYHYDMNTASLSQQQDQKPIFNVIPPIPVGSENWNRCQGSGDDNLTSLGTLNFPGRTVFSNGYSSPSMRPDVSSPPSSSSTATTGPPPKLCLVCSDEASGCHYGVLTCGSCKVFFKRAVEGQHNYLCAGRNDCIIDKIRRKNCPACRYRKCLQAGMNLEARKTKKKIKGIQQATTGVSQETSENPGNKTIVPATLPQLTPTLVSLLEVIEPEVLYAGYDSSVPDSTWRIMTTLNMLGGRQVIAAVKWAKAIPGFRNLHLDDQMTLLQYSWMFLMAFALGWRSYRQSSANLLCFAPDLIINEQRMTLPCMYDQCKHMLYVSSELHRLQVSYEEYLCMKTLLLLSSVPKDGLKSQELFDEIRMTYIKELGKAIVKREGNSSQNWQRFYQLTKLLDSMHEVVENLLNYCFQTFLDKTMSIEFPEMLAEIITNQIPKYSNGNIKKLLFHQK

[5] = target: Glucocorticoid receptor (Homo sapiens) (UniProt P04150); assay: GR-EFC Redistribution (AID 451; calls by dose curve; further: potency means the concentration at half of the fitted maximal effect); conditions: CHO-K1 GR-EFC translocation, beta-gal luminescence, 2 h
Method in brief: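 CHO-K1 cells expressing nuclear EA and GR-ED fragments of b-gal; compounds titrated up to 46 uM final, 2 h at 37 C. GR nuclear translocation read as complemented b-gal luminescence after 1 h RT detection.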

[6] = target: Mitogen-activated protein kinase 10 (Mus musculus) (UniProt Q61831); assay: JNK3 AlphaScreen Assay (AID 530; active means well fitted curve in either direction with a large enough effect, not every such curve was filed as active;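 further: kinase came from lysate of stimulated human HepG2 cells; signal reports phosphorylation of biotinylated GST-cJun 1-79 at Ser73 with 10 µM ATP; on the % scale 0 is the no-effect control and ±100 the full control effect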)
Method in brief: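 Activity was read by AlphaScreen after JNK3-containing HepG2 lysate (cytokine pre-activated) phosphorylated biotinylated GST-cJun with 10 uM ATP at room temperature. Phospho-Ser73 cJun antibody with Protein-A acceptor beads provided detection.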

[7] = qHTS Assay for Identification of Small Molecule Agonists for Hypoxia Response Element Signaling Pathway (AID 914; active means well fitted activation curve with a large enough effect in the signal ratio, with a control signal flat, not every such curve was filed as active; the % refers to the signal ratio; further: % of control where 0% means no effect); conditions: ME-180 (cervical carcinoma) HRE-bla reporter, beta-lactamase ratio, CoCl2, 17 h; activation: stronger effect = higher value
Method in brief: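 Cells were plated overnight, pin-dosed with compound in a titration series, co-stimulated with EC50 CoCl2 and incubated 17 hours at 37 degrees Celsius. CCF4 substrate was then loaded, and AC50 values came from the 460nm/530nm ratio.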

[8] = target: ATP-dependent 6-phosphofructokinase (Trypanosoma brucei brucei) (UniProt O15648); assay: qHTS Assay to Find Inhibitors of T. brucei phosphofructokinase: hit validation (AID 492961); further: on the % scale 0 is the no-effect control and ±100 the full control effect
Chain of ATP-dependent 6-phosphofructokinase (Trypanosoma brucei brucei) (O15648 whole entry, looked up): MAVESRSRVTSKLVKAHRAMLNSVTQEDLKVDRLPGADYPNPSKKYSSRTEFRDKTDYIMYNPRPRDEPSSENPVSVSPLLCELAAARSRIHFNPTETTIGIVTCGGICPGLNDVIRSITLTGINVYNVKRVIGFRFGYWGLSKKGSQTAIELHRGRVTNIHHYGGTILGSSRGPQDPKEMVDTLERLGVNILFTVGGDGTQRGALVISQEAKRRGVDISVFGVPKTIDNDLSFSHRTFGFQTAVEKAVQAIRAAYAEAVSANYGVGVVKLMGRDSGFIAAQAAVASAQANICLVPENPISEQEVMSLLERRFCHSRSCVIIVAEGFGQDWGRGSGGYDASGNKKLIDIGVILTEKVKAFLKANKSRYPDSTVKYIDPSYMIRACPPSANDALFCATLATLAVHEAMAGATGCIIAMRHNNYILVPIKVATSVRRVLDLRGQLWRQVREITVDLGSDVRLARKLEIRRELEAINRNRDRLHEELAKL
Method in brief: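 Luminescence from ADP-Glo reports ADP generated as T. brucei PFK (1.25 nM) phosphorylates 0.5 mM fructose-6-phosphate using 0.1 mM ATP. Reactions ran 45 min at room temperature, pH 8.0.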

[9] = target: Ubiquitin carboxyl-terminal hydrolase 1 (Homo sapiens) (UniProt O94782); assay: Inhibitors of USP1/UAF1: Pilot qHTS (AID 504865);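 further: rhodamine fluorescence freed from ubiquitin-rhodamine substrate followed over time; top concentration of the series differs between compounds; on the % scale 0 is the no-effect control and ±100 the full control effect; nearly all actives have a fitted effect of over 35% in size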
Chain of Ubiquitin carboxyl-terminal hydrolase 1 (Homo sapiens) (O94782 whole entry, looked up): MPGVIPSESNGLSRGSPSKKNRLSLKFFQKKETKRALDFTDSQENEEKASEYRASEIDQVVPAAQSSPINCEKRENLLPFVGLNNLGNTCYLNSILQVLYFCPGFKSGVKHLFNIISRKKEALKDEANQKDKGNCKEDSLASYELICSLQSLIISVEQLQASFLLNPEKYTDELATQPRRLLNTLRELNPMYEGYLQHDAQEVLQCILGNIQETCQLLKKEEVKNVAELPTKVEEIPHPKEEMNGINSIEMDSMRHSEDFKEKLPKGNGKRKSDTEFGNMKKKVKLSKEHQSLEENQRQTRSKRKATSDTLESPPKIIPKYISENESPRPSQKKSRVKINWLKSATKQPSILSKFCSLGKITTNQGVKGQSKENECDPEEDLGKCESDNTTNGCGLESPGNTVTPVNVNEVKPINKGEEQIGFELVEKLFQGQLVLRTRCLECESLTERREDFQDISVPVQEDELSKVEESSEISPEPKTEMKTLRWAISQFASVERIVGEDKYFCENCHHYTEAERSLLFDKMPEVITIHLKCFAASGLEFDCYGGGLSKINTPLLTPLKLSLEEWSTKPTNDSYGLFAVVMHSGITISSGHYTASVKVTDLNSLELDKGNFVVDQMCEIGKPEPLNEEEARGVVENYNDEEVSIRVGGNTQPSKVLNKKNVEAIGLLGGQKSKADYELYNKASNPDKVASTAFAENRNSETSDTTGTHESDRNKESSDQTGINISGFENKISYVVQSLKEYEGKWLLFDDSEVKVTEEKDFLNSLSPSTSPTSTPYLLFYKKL
Method in brief: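 Enzyme-free wells gave the negative control, while test wells held 1nM USP1/UAF1 preincubated with compound for 15 min at room temperature. Ub-Rho at 150nM final started the reaction, and fluorescence at 480/540 nm was recorded kinetically.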

[10] = target: Luciferin 4-monooxygenase (Photinus pyralis) (UniProt P08659); assay: Biochemical firefly luciferase enzyme assay for NPC (AID 624030);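 further: purified P. pyralis luciferase at 10 nM with luciferin and ATP substrate; 0% = DMSO and -100% = full luciferase inhibition by PTC124 control; nearly all actives have a fitted effect of over 70% in size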
Chain of Luciferin 4-monooxygenase (Photinus pyralis) (P08659 whole entry, looked up): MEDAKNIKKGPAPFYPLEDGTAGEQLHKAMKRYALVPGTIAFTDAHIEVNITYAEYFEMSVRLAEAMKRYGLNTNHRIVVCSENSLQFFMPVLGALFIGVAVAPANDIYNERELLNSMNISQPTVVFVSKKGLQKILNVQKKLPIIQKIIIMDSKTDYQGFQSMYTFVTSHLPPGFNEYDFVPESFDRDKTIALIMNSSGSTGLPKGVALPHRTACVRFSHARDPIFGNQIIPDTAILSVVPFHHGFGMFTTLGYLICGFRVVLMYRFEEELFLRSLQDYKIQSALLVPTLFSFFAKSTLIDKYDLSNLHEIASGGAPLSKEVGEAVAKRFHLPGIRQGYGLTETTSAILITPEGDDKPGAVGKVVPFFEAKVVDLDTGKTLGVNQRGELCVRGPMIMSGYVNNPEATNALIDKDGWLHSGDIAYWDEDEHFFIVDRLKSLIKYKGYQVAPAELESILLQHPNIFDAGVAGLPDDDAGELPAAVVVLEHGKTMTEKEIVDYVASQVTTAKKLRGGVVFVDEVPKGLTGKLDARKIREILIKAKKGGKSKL
Method in brief: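 Purified P. pyralis luciferase at 10 nM in 50 mM Tris Acetate (final), luminescence read within 5 minutes of enzyme addition to compounds. Activity normalised to PTC124 versus DMSO; concentration-response curves classed by r2, magnitude and activity.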

[11] = S16 Schwann cell viability assay (CellTiter-Glo assay) (AID 624031);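 further: native untransfected S16 rat Schwann cells; cellular ATP luminescence as a viability measure; plate controls were DMSO-treated cells for no effect and cell-free wells for full effect; nearly all actives have a fitted effect of over 70% in size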
Method in brief: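 Cells were seeded at 500-750 per well in phenol red-free DMEM with 10% FBS and left overnight. Compounds or DMSO were pinned in, incubation ran 24 h at 37 °C/5% CO2, then CellTiter-Glo reagent was added and luminescence measured.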

[12] = S16 Schwann cell PMP22 intronic element beta-lactamase assay (AID 624044; calls by dose curve;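 further: 0% = DMSO and -100% = potassium clavulanate positive control; nearly all actives have a fitted effect of over 15% in size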)
Method in brief: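 Beta-lactamase reporter under a PMP22 intronic regulatory element in stable S16 rat Schwann cells; 24 h compound exposure. 460 nm blue signal normalized between DMSO (0%) and potassium clavulanate, with 535 nm FRET tracking viability; curves classed by r2 and response.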

[13] = qHTS profiling for inhibitors of Plasmodium falciparum proliferation (AID 504749);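 further: 0% = DMSO vehicle and full inhibition = artemisinin control; nearly all actives have a fitted effect of over 60% in size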; conditions: P. falciparum in erythrocytes, SYBR Green DNA, 72 h, at 12.8 µM (top of the series)
Method in brief: (§1)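 Each compound contacts P. falciparum-infected red blood cells for 72 h at 37 C; lysis buffer (Tris, EDTA, saponin, Triton X, SYBR Green I) is added and fluorescence measured next morning; values normalized to controls.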

[14] = system: 3D7; assay: as above; conditions: P. falciparum in erythrocytes, SYBR Green DNA, 72 h; series mostly up to 12.8 µM
Method in brief: as §1

[15] = system: 7G8; assay: as above; conditions: P. falciparum in erythrocytes, SYBR Green DNA, 72 h; series mostly up to 12.8 µM
Method in brief: as §1

[16] = system: AA1029; assay: as above; conditions: P. falciparum in erythrocytes, SYBR Green DNA, 72 h; series mostly up to 12.8 µM
Method in brief: as §1

[17] = system: AS120; assay: as above; conditions: P. falciparum in erythrocytes, SYBR Green DNA, 72 h; series mostly up to 12.8 µM
Method in brief: as §1

[18] = system: ATS189; assay: as above; conditions: P. falciparum in erythrocytes, SYBR Green DNA, 72 h; series mostly up to 12.8 µM
Method in brief: as §1

[19] = system: ATS95; assay: as above; conditions: P. falciparum in erythrocytes, SYBR Green DNA, 72 h; series mostly up to 12.8 µM
Method in brief: as §1

[20] = system: C2A; assay: as above; conditions: P. falciparum in erythrocytes, SYBR Green DNA, 72 h; series mostly up to 12.8 µM
Method in brief: as §1

[21] = system: CP185; assay: as above; conditions: P. falciparum in erythrocytes, SYBR Green DNA, 72 h; series mostly up to 12.8 µM
Method in brief: as §1

[22] = system: CP191; assay: as above; conditions: P. falciparum in erythrocytes, SYBR Green DNA, 72 h; series mostly up to 12.8 µM
Method in brief: as §1

[23] = system: CP192; assay: as above; conditions: P. falciparum in erythrocytes, SYBR Green DNA, 72 h; series mostly up to 12.8 µM
Method in brief: as §1

[24] = system: CP194; assay: as above; conditions: P. falciparum in erythrocytes, SYBR Green DNA, 72 h; series mostly up to 12.8 µM
Method in brief: as §1

[25] = system: CP201; assay: as above; conditions: P. falciparum in erythrocytes, SYBR Green DNA, 72 h; series mostly up to 12.8 µM
Method in brief: as §1

[26] = system: CP203; assay: as above; conditions: P. falciparum in erythrocytes, SYBR Green DNA, 72 h; series mostly up to 12.8 µM
Method in brief: as §1

[27] = system: CP211; assay: as above; conditions: P. falciparum in erythrocytes, SYBR Green DNA, 72 h; series mostly up to 12.8 µM
Method in brief: as §1

[28] = system: CP217; assay: as above; conditions: P. falciparum in erythrocytes, SYBR Green DNA, 72 h; series mostly up to 12.8 µM
Method in brief: as §1

[29] = system: CP237; assay: as above; conditions: P. falciparum in erythrocytes, SYBR Green DNA, 72 h; series mostly up to 12.8 µM
Method in brief: as §1

[30] = system: CP238; assay: as above; conditions: P. falciparum in erythrocytes, SYBR Green DNA, 72 h; series mostly up to 12.8 µM
Method in brief: as §1

[31] = system: CP247; assay: as above; conditions: P. falciparum in erythrocytes, SYBR Green DNA, 72 h; series mostly up to 12.8 µM
Method in brief: as §1

[32] = system: CP250; assay: as above; conditions: P. falciparum in erythrocytes, SYBR Green DNA, 72 h; series mostly up to 12.8 µM
Method in brief: as §1

[33] = system: CP252; assay: as above; conditions: P. falciparum in erythrocytes, SYBR Green DNA, 72 h; series mostly up to 12.8 µM
Method in brief: as §1

[34] = system: CP256; assay: as above; conditions: P. falciparum in erythrocytes, SYBR Green DNA, 72 h; series mostly up to 12.8 µM
Method in brief: as §1

CC[C@H]1NC(=O)c2cc(S(N)(=O)=O)c(Cl)cc2N1
inactive: outcome [1] | activity change, negative = inhibition [2] -14.6% | outcome [3] | Potency [4] > 20.6 µM | Potency [5] > 20.6 µM | Potency [6] | activation [7] 3.52% | outcome [8] | Potency [9] | Potency [10] | outcome [11] | Potency [12] | activity, negative = inhibition ([13]; parasite line A) -8.58% | activity, negative = inhibition ([13]; parasite line B) 18.4% | Potency [14] | Potency [15] | Potency [16] | Potency [17] | Potency [18] | Potency [19] | Potency [20] | Potency [21] | Potency [22] | Potency [23] | Potency [24] | Potency [25] | Potency [26] | Potency [27] | Potency [28] | Potency [29] | Potency [30] | Potency [31] | Potency [32] | Potency [33] | Potency [34]
